ChEMBL document CHEMBL4513216, “Probing the Open Global Health Chemical Diversity Library for Multistage-Active Starting Points for Next-Generation Antimalarials” (ACS Infect Dis, 2020)
In all, about 69,000 compounds went through this assay and about 8,600 (12%) showed an effect of 50% or more. Many of the other results were omitted from the sample, so strong results are more common in it than they were.

tested on: Plasmodium berghei; assay: Screen against P. berghei liver stage (PbLuc), transformed with Luciferase, at 10uM; type: functional, HepG2; details: tested at 10 uM

Row | Structure (SMILES) | INHIBITION
1 | CN1C[C@@H]2CN(Cc3ccsc3)CCC[C@]2(C(=O)O)C1 | -64.1%
2 | O=C(c1cscn1)N1CC[C@]2(C[C@@H](OCCN3CCCC3)CO2)C1 | 43.2%
3 | Cc1cncc(C2CCN(Cc3cnc(C)nc3)CC2)n1 | 36.44%
4 | Cc1ccc(CN2Cc3nnn(C)c3C(COCc3ccccc3)C2)o1 (stereo not given) | 28.4%
5 | COc1cc(C(=O)O)ccc1OCC(=O)NCCc1ccccc1 | 37.4%
6 | O=C(NCC1(O)CCC1)c1c(O)cc(Cl)cc1Cl | 31%
7 | Cc1nc(C(C)C)sc1C(=O)N1CCC(C(N)=O)CC1 | -49.2%
8 | O=C(NCCC1=CCCCC1)c1cc(-c2ccc(O)cc2)n[nH]1 | 52.6%
9 | Fc1ccccc1CN1C[C@H](OCC2CCOCC2)[C@H]2OCCC[C@H]21 | -28.8%
10 | CCCN(Cc1ccccc1)Cn1nc(C)c2c(C)onc2c1=O | 49.9%
11 | CCn1ncc2c1C(COCC1CC1)CN(c1ccc(C)nn1)C2 (stereo not given) | 86.2%
12 | CCCN1CCC(NCc2cccc(CN3CCOC(C)C3)c2)CC1 (stereo not given) | 21.1%
13 | Cc1cnn(CC2CCCN2C(=O)c2ccc(Cl)cc2F)c1 (stereo not given) | 3.73%
14 | Cc1noc2nc(C3CCN(CC4CCCCC4)CC3)cc(C(F)F)c12 | 59%
15 | COc1ccc(OC)c(C(=O)N2CCC(Nc3cccnc3)CC2)c1 | -5.08%
16 | O=C(C1CCCC1)N1CC2(CCN(C3COC3)C2)Cc2ccccc21 (stereo not given) | 10.1%
17 | Cc1cccc(N2CCOCC3(C2)CN(c2cncnc2)C(=O)CO3)n1 (stereo not given) | 33.5%
18 | CCCS(=O)(=O)N1CC[C@H]2OCC[C@@]2(c2nnc(C)o2)C1 | 55.5%
19 | c1cnc(N2CC3(CCN(Cc4ccncc4)C3)C2)nc1 | 11.3%
20 | Cc1noc(C)c1Cc1nc(N(C)C)no1 | 19.9%
21 | CC(C)(O)CN1CCN(C(=O)c2ccc3c(c2)COC3)CC1 | -1.14%
22 | O=C(C1CCOC1)N1C[C@H]2CN(Cc3ccccn3)C[C@H]2C1 (stereo not given in full) | 33.5%
23 | Cc1cc(NC(C)c2nncn2C2CCCC2)n2nc(C)c(C)c2n1 (stereo not given) | 32.1%
24 | COC(=O)c1ccc(N2CCN(C(=O)c3cc(C)on3)C(C)C2)cc1 (stereo not given) | 54.3%
25 | Cc1ccc2c(n1)N(CC(C)C)CCN(C(=O)Cc1ccccn1)C2 | 2.41%
26 | CCOCC1CN(Cc2ccc(OC)cc2)Cc2nn(CC3CC3)cc21 (stereo not given) | 33%
27 | CN(C)c1cc(N(C)Cc2cc(C(C)(C)C)n[nH]2)ncn1 | -82.7%

Row | Structure (SMILES) | INHIBITION
28 | CNc1ccc(C2CN(c3nc(C)cc(C)n3)CCO2)nc1 (stereo not given) | -7.9%
29 | Oc1cc(C2CCCCN2C2CCCC2)nc(-c2cccnc2)n1 (stereo not given) | 15.5%
30 | CC(C)(C)c1nc(CN2CCC(c3nc4cc(Cl)ccc4o3)CC2)no1 | 56.9%
31 | O=C(NCC1(Sc2ccccc2)CC1)c1cc[nH]n1 | 5.15%
32 | Cc1nn(C)c(N2CCOCC2)c1CNC(c1ccccc1)C1CC1 (stereo not given) | 14.6%
33 | CCn1ccc(C(=O)N2CCOC(c3nc(-c4cccs4)no3)C2)n1 (stereo not given) | 42.6%
34 | COc1cccc(CC2CCCN2CC(N)=O)c1 (stereo not given) | 35%
35 | CN(C)c1cc(C2CCCN2Cc2ccccc2OCC(=O)O)ccn1 (stereo not given) | 24.4%
36 | CN(Cc1ccncc1)C1COC2(CCN(Cc3ccco3)CC2)C1 (stereo not given) | 59%
37 | CCCN1CCCn2c(nc(CNC(=O)N3CCCC3)cc2=O)C1 | 49.1%
38 | CCNC(=O)C1CCN(c2nccc(C3CCCC3)n2)C1 (stereo not given) | -2.34%
39 | CNc1nc(C(=O)N2CCCn3nc(C(=O)N4CCCC4)cc3C2)cs1 | 26.5%
40 | Cc1ccncc1C(=O)N1C[C@H]2CN(CC3CCC3)C[C@@]2(C(=O)O)C1 | 42.3%
41 | Cn1ccnc1CN1CCC2(CC1)CN(Cc1cccnc1)C(=O)CO2 | 57.4%
42 | CCOc1ccccc1C(=O)Nc1cccc(C[S+](C)[O-])c1C (stereo not given) | 16.645%
43 | Cc1cc(S(=O)(=O)N2CCC(N3CCC(O)C3)CC2)c(Cl)cc1Cl (stereo not given) | 71.1%
44 | Cn1ccnc1C(=O)N[C@@H]1CN(Cc2cccs2)[C@@H]2CCCO[C@@H]21 | 22.2%
45 | CCCn1cc(NC(=O)c2ccc(NC(=O)NC3CC3)cc2)ccc1=O | -13.4%
46 | O=C(NCCNC(=O)c1scnc1Cl)c1ccoc1 | -23.8%
47 | Cc1nnc(Nc2cccc(C3CCCN(Cc4ncc[nH]4)C3)n2)s1 (stereo not given) | 62.9%
48 | CN(C)C(=O)CN1CCC(c2cccc(Cc3ccc(F)cc3)n2)CC1 | 24.4%
49 | CCN(CC1CCOC1)C(=O)Nc1ccc(OCC(F)(F)F)nc1 (stereo not given) | -1.885%
50 | Cc1cc(C)n(C2CCCN(C(=O)c3ccc(F)c(F)c3)C2)n1 (stereo not given) | 18.7%
51 | Cc1ccc(CN(Cc2ccncc2)C2CC(C)(C)NC(C)(C)C2)o1 | 7.05%
52 | CCc1cn[nH]c1C1CCN(c2cc(C)c3ccc(OC)cc3n2)CC1 | 71.1%
53 | Cc1nc[nH]c1CN1CCC(C2CCN(CCc3ccccc3)C2)CC1 (stereo not given) | 44.3%
54 | Cc1csc(N2CCN(CC(=O)Nc3ccncc3)CC2C)n1 (stereo not given) | 71.75%

Row | Structure (SMILES) | INHIBITION
55 | Cc1nc(CN(C)C2CCN(Cc3nc4ccccc4n3C)C2)no1 (stereo not given) | 48.2%
56 | Cc1cc(C2CCCN(C(=O)c3c(C)noc3C)C2)n[nH]1 (stereo not given) | -2.37%
57 | Fc1ccc(OCCNCCn2cccn2)cc1 | 0.914%
58 | Cc1cc(CN(Cc2cccnc2)CC2CCCO2)on1 (stereo not given) | 48.2%
59 | CS(=O)(=O)NC1CCCN(C(=O)c2cccnc2)C1 (stereo not given) | -16%
60 | CCc1ccc(CN(C)C(=O)C2CC(=O)N(c3cccc(O)c3)C2)nc1 (stereo not given) | 32.1%
61 | CSCCC(NC(=O)c1ccccc1)C(=O)N(C)Cc1ccsc1 (stereo not given) | 16.1%
62 | O=C(Nc1cccs1)NC(CCCO)c1ccccc1 (stereo not given) | 24.3%
63 | Cc1ccc(N2CCC3(CCN(Cc4nccs4)CC3)CC2)nn1 | 26.5%
64 | CC(=O)N1CCC2(CCN(Cc3cccc(F)c3)CC2)CC1 | -12.1%
65 | NC(=O)Cn1cc(NC(=O)N2CCN(c3ccc(F)cc3)CC2)cn1 | 7.333%
66 | COCCCn1cnnc1CNc1cc(C)nc2ccnn12 | 27.9%
67 | Cc1ccc2nc(CNc3ccccc3C(=O)NC3CC3)cn2c1 | 7.38%
68 | Cc1ccccc1N1CCN(c2nc(N(C)C)nc3c2CCNC3)CC1 | 88.5%
69 | COCCNCc1ccc(OCC(=O)NC(C)(C)C)cc1 | 51.6%
70 | O=C(NCCc1cccc(F)c1)c1nc2c(s1)CCCN2C(=O)C1CC1 | 52.1%
71 | COc1ccc(-n2ccc(C(=O)NCCN3CCCCC3)n2)cc1 | 40.2%
72 | O=S(=O)(N1CCCC1)N1CC[C@H](c2ccccc2)[C@H]2NCCCC[C@H]21 | 52%
73 | CC(C)Oc1ccc(C(=O)N2CCC(Nc3cccnn3)CC2)cn1 | -73.2%
74 | Cc1ccc(CNc2n[nH]c(C)n2)cc1 | 46.6%
75 | CCn1cc(CN2CCC(N3CCC(O)CC3)CC2)cc1C#N | 64.9%
76 | CCn1nc(CC(C)C)cc1C(=O)NCc1c(C)cc(C)nc1OC | 47.3%
77 | CCOc1ncccc1NC(=O)N1CCOCC1C (stereo not given) | 52.2%
78 | CS(=O)(=O)N1CC2(CCCN(C3COC3)C2)Cc2ccccc21 (stereo not given) | 28.4%
79 | Cc1cc(C)nc(NC(=O)C(C)Oc2ccc3c(c2)OCO3)n1 (stereo not given) | 48.5%
80 | Cc1csc2c(N3CCC(NCCCc4ccncc4)CC3)ncnc12 | 43.5%
81 | Cc1noc([C@@]23CCO[C@@H]2CCN(C(=O)c2cc(C)[nH]c2C)C3)n1 | 24.9%

Row | Structure (SMILES) | INHIBITION
82 | O=C(CN1CC(n2cccn2)C1)NCCc1ccc(F)cc1 | -19.4%
83 | Cn1cc(NC(=O)C2CC(c3ccccc3)C2)ccc1=O (stereo not given) | -5.1%
84 | O=C(NCc1csc(Br)c1)c1cnccn1 | -43.6%
85 | CN(C(=O)Cc1ccccc1Cl)C1CCN(c2ccccn2)CC1 | 60.5%
86 | CN(C)C(=O)CS(=O)(=O)Cc1cc(Cl)c2c(c1)OCCCO2 | 21.8%
87 | CC(C)CCN1C2(CCN(C(=O)CN(C)C)C2)c2ccccc2S1(=O)=O (stereo not given) | 21.4%
88 | Cc1cccc(COC[C@H]2CC[C@H]3[C@H](CCN3Cc3ccco3)O2)n1 | 68.4%
89 | COCCCNC(=O)c1cc(OC)c2ccoc2c1 | -25.7%
90 | CC(C)C(Sc1nccn1C1CC1)C(=O)NCc1cccnc1 (stereo not given) | 0.411%
91 | NCCC1CN(Cc2cnc3c(-c4ccccc4)cnn3c2)CCO1 (stereo not given) | 40.7%
92 | CC(c1cccc(S(N)(=O)=O)c1)N(C)CCCOc1ccccc1 (stereo not given) | 23.4%
93 | CC(C)(C)CC(=O)N1[C@@H](c2ccco2)[C@@H](CO)C[C@]12CCCCNC2=O | 22.2%
94 | CCc1noc(CNCC2CCCN2c2cccnn2)n1 (stereo not given) | 19.5%
95 | COc1c(CNC2CCOc3c(Cl)cccc32)c(C)nn1C (stereo not given) | 77.8%
96 | CC(=O)N1CCCC(Cc2cncc(Br)c2)CC1 (stereo not given) | 54.6%
97 | O=C(NCC1(O)CCC1)c1c(O)cc(F)cc1F | 59.5%
98 | CCCc1cc(=O)n(CC(=O)NCCOC)c(-n2nc(C)cc2C)n1 | 28.7%
99 | COc1ccc(Cl)cc1NCCC(=O)NCCNc1cnccn1 | 14.4%
100 | COc1ccnc(N2CCCN(Cc3ncc(C(C)C)o3)CC2)n1 | 9.76%
101 | CCCN1CCC(c2nc3ccc(NCc4cccnc4)cn3n2)CC1 | 52.1%
102 | CC(C)n1nccc1CN1Cc2nccn2CC1c1ccccc1 (stereo not given) | 7.39%
103 | O=C(c1ccnnc1)N1CCC2(CC1)CN(c1ccccn1)CCO2 | 33.4%
104 | Cc1cc(CNC2(c3ccc(Cl)cc3)CC2)no1 | 16.8%
105 | CCc1nnc2n1CCN(C(=O)c1cc3ccc(C)cc3[nH]1)C2 | 23.7%
